# Reference: the supplement of paper PMC8728848
# Only a selection was taken, and the strongest signals are over-represented in it overall.
# Tests used:
# Experiment in all cases: glycan array binding signal (z-score within array); higher = stronger binding
# Settings in all cases: glycan notation: IUPAC condensed, linker removed
# [1] = tested on: Fuc(a1-2)[GalNAc(a1-4)]Gal(b1-4)GlcNAc
# Method in brief: (§1)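 Negative Z-scores can be read as non-binding. The Z-score is calculated within each array and then averaged across arrays of one protein sequence at different concentrations or buffers and across linkers. Arrays, 3228 in all, were curated from the Consortium for Functional Glycomics database and kept only where the protein sequence was available.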
# [2] = tested on: Fuc(a1-3)[Gal(b1-4)]GlcNAc(b1-2)Man(a1-3)[Fuc(a1-3)[Gal(b1-4)]GlcNAc(b1-2)Man(a1-6)]Man(b1-4)GlcNAc(b1-4)GlcNAc
# Method in brief: as §1
# [3] = tested on: Fuc(a1-3)[Gal(b1-4)]GlcNAc(b1-3)Gal(b1-3)[Fuc(a1-4)]GlcNAc
# Method in brief: as §1
# [4] = tested on: Fuc(a1-3)[Gal3S(b1-4)]GlcNAc
# Method in brief: as §1
# [5] = tested on: Fuc(a1-3)[Neu5Ac(a2-3)]Gal(b1-4)GlcNAc(b1-3)GalNAc
# Method in brief: as §1
# [6] = tested on: Fuc(a1-3)[Gal(b1-4)]GlcNAc(b1-2)Man
# Method in brief: as §1
# [7] = tested on: Fuc(a1-3)[GalNAc(b1-4)]GlcNAc
# Method in brief: as §1
# [8] = tested on: Fuc(a1-2)[GalNAc(a1-3)]Gal
# Method in brief: as §1
# [9] = tested on: Fuc(a1-2)[GalNAc(a1-3)]Gal(b1-4)GlcNAc(b1-3)GalNAc
# Method in brief: as §1
# [10] = tested on: Fuc(a1-2)[GalNAc(a1-3)]Gal(b1-4)GlcNAc(b1-6)GalNAc
# Method in brief: as §1
# [11] = tested on: Fuc(a1-2)[GalNAc(a1-3)]Gal(b1-4)GlcNAc(b1-3)Gal(b1-4)GlcNAc
# Method in brief: as §1
# [12] = tested on: Fuc(a1-2)[GalNAc(a1-3)]Gal(b1-4)GlcNAc
# Method in brief: as §1
# [13] = tested on: Fuc(a1-2)[GalNAc(a1-3)]Gal(b1-4)[Fuc(a1-3)]GlcNAc(b1-3)GalNAc
# Method in brief: as §1
# [14] = tested on: Fuc(a1-3)[Gal3S(b1-4)]GlcNAc6S
# Method in brief: as §1
# Fuc(a1-3)GlcNAc = tested on: Fuc(a1-3)GlcNAc
# Method in brief: as §1
# [15] = tested on: Fuc(a1-3)[Gal(b1-4)]Glc6S
# Method in brief: as §1
# [16] = tested on: Fuc(a1-3)[Gal(b1-4)]GlcNAc(b1-3)Gal(b1-4)[Fuc(a1-3)]GlcNAc(b1-3)Gal(b1-4)[Fuc(a1-3)]GlcNAc
# Method in brief: as §1
# [17] = tested on: Fuc(a1-3)[Gal(b1-4)]GlcNAc(b1-3)GalNAc
# Method in brief: as §1
# [18] = tested on: Fuc(a1-2)[GalNAc(b1-3)]Gal
# Method in brief: as §1
# [19] = tested on: Fuc(a1-3)[Gal(b1-4)]GlcNAc(b1-6)[Gal(b1-3)GlcNAc(b1-3)]Gal(b1-4)Glc
# Method in brief: as §1
substance,measurement,setting,value
"SpGH101 (Streptococcus pneumoniae), Q8DR60",glycan array binding signal (z-score),[1],-0.12
same,glycan array binding signal (z-score),[2],-0.202
same,glycan array binding signal (z-score),[3],-0.148
same,glycan array binding signal (z-score),[4],-0.161
same,glycan array binding signal (z-score),[5],0.764
"Wza (Escherichia coli), P0A930",glycan array binding signal (z-score),[6],0.907
same,glycan array binding signal (z-score),[4],-1.1
same,glycan array binding signal (z-score),[7],-1.12
"GspB (Streptococcus gordonii), Q939N5",glycan array binding signal (z-score),[8],-0.616
LcI (Legionella pneumophila),glycan array binding signal (z-score),[9],0.164
same,glycan array binding signal (z-score),[10],2.06
same,glycan array binding signal (z-score),[2],0.959
Epa22,glycan array binding signal (z-score),[11],0.068
AgI/II Vhelical-GFP (Streptococcus mutans),glycan array binding signal (z-score),[12],-0.146
same,glycan array binding signal (z-score),[13],2.49
same,glycan array binding signal (z-score),[1],2.31
same,glycan array binding signal (z-score),[14],-0.111
"BambL (Burhholderia ambifaria), Q0B4G1",glycan array binding signal (z-score),Fuc(a1-3)GlcNAc,7.79
same,glycan array binding signal (z-score),[15],-0.021
same,glycan array binding signal (z-score),[3],1.03
Actinohivin (Actinomycete K97),glycan array binding signal (z-score),[16],-0.173
same,glycan array binding signal (z-score),[17],-0.169
same,glycan array binding signal (z-score),[7],-0.17
"SiiE (Salmonella typhimurium), A0A0H3NVH0",glycan array binding signal (z-score),[18],1
same,glycan array binding signal (z-score),[15],1.25
same,glycan array binding signal (z-score),[19],1.13
AgI/IIC123-GFP (Streptococcus mutans),glycan array binding signal (z-score),[10],2.18
same,glycan array binding signal (z-score),[13],4.84
same,glycan array binding signal (z-score),[15],-0.357
same,glycan array binding signal (z-score),[14],-0.143
